Structures can show the parent of a compound that is named as a salt. ± gives the standard error. About 75 (6%) of roughly 1,300 compounds showed an effect of 50% or more. Only a selection was taken, and strong results are over-represented in it overall.
Test system: Trichoderma virens ATCC 9645
Assay: growth yield (OD600) relative to untreated control; higher = less growth inhibition
Settings: compound concentration: 100 uM
Summary of the method: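 Trichoderma virens ATCC 9645 spores from 7-day potato dextrose agar plates were suspended in potato dextrose broth at 15,000 spores ml^−1. Aliquots of 100 μl with library compounds at 100 μM final, with or without a co-applied biocide at 200 ng ml^−1, were grown in 96-well plates at 30 °C. OD600 was read at 40 h and 72 h on a BioTek EL800. Growth is expressed relative to the control without either agent, as means of duplicate screens.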

SMILES	growth yield (40 h)	growth yield (72 h)
Cc1cc(=O)oc2cc(O)ccc12 [Hymecromone]	101 ± 0.32%	97.01 ± 0.94%
CN(C)CCN1C(=O)c2ccccc2N(C)c2ccccc21 [Dibenzepine hydrochloride]	101 ± 1.8%	105 ± 3%
NS(=O)(=O)Cc1noc2ccccc12 [Zonisamide]	104.5 ± 0.95%	98.8 ± 1.9%
CCN(CC)CCN[C@@H](C(=O)OCCC(C)C)c1ccccc1 [Camylofine chlorhydrate]	104 ± 1.8%	102 ± 1.5%
O=C(CCCCC(=O)Nc1c(I)cc(I)c(C(=O)O)c1I)Nc1c(I)cc(I)c(C(=O)O)c1I [Iodipamide]	103 ± 1.1%	101.6 ± 0.32%
Nc1ccc(/N=N/c2ccccc2)c(N)n1 [Phenazopyridine hydrochloride]	21.1 ± 1.4%	49.4 ± 6.2%
CCCC(=O)Nc1ncnc2c1ncn2[C@@H]1O[C@@H]2COP(=O)(O)O[C@H]2[C@H]1OC(=O)CCC [Bucladesine sodium salt]	97.69 ± 0.79%	97.75 ± 0.42%
NCCNCCNCCNCCN [Tetraethylenepentamine pentahydrochloride]	103 ± 2.5%	99.8 ± 2.9%
CN(CCOc1ccc(NS(C)(=O)=O)cc1)CCc1ccc(NS(C)(=O)=O)cc1 [Dofetilide]	100 ± 5.9%	98.7 ± 4.3%
COC(=O)[C@H]1[C@H]2C[C@@H]3c4[nH]c5cc(OC)ccc5c4CCN3C[C@H]2C[C@@H](OC(=O)c2cc(OC)c(OC)c(OC)c2)[C@@H]1OC [Reserpine]	107 ± 5.4%	107 ± 2.8%
Cc1cc(CC(=O)O)n(C)c1C(=O)c1ccc(Cl)cc1 [Zomepirac sodium salt]	93.7 ± 5.7%	88 ± 3.9%
CCCCOc1ccc(C(=O)CCN2CCCCC2)cc1 [Dyclonine hydrochloride]	93.6 ± 3%	98.7 ± 1.6%
O=C1OCCN1/N=C/c1ccc([N+](=O)[O-])o1 [Furazolidone]	84.3 ± 7.2%	87.7 ± 5.9%
CCCc1nc(C(C)(C)O)c(C(=O)O)n1Cc1ccc(-c2ccccc2-c2nnn[nH]2)cc1 [Olmesartan]	100 ± 3.2%	99.8 ± 2.9%
CC(C(=O)O)c1cccc(Oc2ccccc2)c1 (stereo not drawn) [Fenoprofen calcium salt dihydrate]	97.5 ± 10%	97.7 ± 13%
CCC1(c2ccccc2)NC(=O)N(C)C1=O (stereo not drawn) [Mephenytoin]	110 ± 4.9%	102 ± 4.5%
C/C(=C\C(=O)OCCCCCCCCC(=O)O)C[C@@H]1OC[C@H](C[C@@H]2O[C@H]2[C@@H](C)[C@H](C)O)[C@@H](O)[C@H]1O [Mupirocin]	6.04 ± 2.9%	39.5 ± 8.5%
CC(C)(C)NC[C@@H](O)COc1cccc2c1CCCC2=O [(+) -Levobunolol hydrochloride]	100.2 ± 0.16%	98.9 ± 0.1%
CN(c1nccc(=O)[nH]1)C1CCN(c2nc3ccccc3n2Cc2ccc(F)cc2)CC1 [Mizolastine]	94.5 ± 2.4%	96 ± 2.6%
CCOCCn1c(N2CCCN(C)CC2)nc2ccccc21 [Emedastine]	98.96 ± 0.16%	96.9 ± 2.7%
Cc1cc(N)c2ccccc2[n+]1CCCCCCCCCC[n+]1c(C)cc(N)c2ccccc21 [Dequalinium dichloride]	2.54 ± 1.6%	2.2 ± 1.4%
CN1CCC(=C2c3ccccc3CCc3cccnc32)CC1 [Azatadine maleate]	107 ± 7.9%	104 ± 4.2%
Cc1scc2c1N(C(=O)CN1CCN(C)CC1)c1ccccc1NC2=O [Telenzepine dihydrochloride]	99.75 ± 0.32%	103 ± 1.1%

SMILES	growth yield (40 h)	growth yield (72 h)
CC(=O)N(CC(C)C(=O)O)c1c(I)cc(I)c(N)c1I (stereo not drawn) [Iocetamic acid]	107 ± 1.6%	104 ± 1.1%
Oc1c(I)cc(Cl)c2cccnc12 [Clioquinol]	18.3 ± 7.8%	12.9 ± 5.3%
O=C1NCCN1CCN1CCC(c2cn(-c3ccc(F)cc3)c3ccc(Cl)cc23)CC1 [Sertindole]	34.5 ± 20%	111 ± 2.4%
CO[C@@]1(NC(=O)C(C(=O)O)c2ccc(O)cc2)C(=O)N2C(C(=O)O)=C(CSc3nnnn3C)CO[C@@H]21 (stereo partly drawn) [Moxalactam disodium salt]	96.1 ± 0.16%	92.71 ± 0.63%
CC(C)(C)NC(=O)[C@@H]1C[C@@H]2CCCC[C@@H]2CN1C[C@@H](O)[C@H](Cc1ccccc1)NC(=O)[C@H](CC(N)=O)NC(=O)c1ccc2ccccc2n1 [Saquinavir mesylate]	110 ± 3.3%	107 ± 3.1%
Cc1cc(NS(=O)(=O)c2ccc(N)cc2)no1 [Sulfamethoxazole]	40 ± 4.8%	82.9 ± 2.1%
CN1CCN(C2=Nc3cc(Cl)ccc3Nc3ccccc32)CC1 [Clozapine]	102 ± 2.4%	104.77 ± 0.1%
CCN(Cc1ccncc1)C(=O)C(CO)c1ccccc1 (stereo not drawn) [Tropicamide]	99.6 ± 1.8%	102 ± 1.1%
Cc1noc(NS(=O)(=O)c2ccc(N)cc2)c1C [Sulfisoxazole]	87.4%	96.2 ± 1.8%
C=CCN1CCCC1CNC(=O)c1cc2nn[nH]c2cc1OC (stereo not drawn) [Alizapride hydrochloride]	108 ± 4.3%	109 ± 2.7%
CC[C@H]1OC(=O)[C@H](C)[C@@H](O[C@H]2C[C@@](C)(OC)[C@@H](O)[C@H](C)O2)[C@H](C)[C@@H](O[C@@H]2O[C@H](C)C[C@H](N(C)C)[C@H]2O)[C@](C)(O)C[C@@H](C)/C(=N\OCOCCOC)[C@H](C)[C@@H](O)[C@]1(C)O [Roxithromycin]	97.85 ± 0.64%	96.7 ± 1.5%
CC(C)(C)NC(=O)[C@H]1CC[C@H]2[C@@H]3CC[C@H]4NC(=O)C=C[C@]4(C)[C@H]3CC[C@]12C [Finasteride]	84 ± 5.9%	81.1 ± 2%
Cc1c(N(C)CS(=O)(=O)O)c(=O)n(-c2ccccc2)n1C [Dipyrone]	91.7 ± 4.6%	85.68 ± 0.73%
NC[C@H]1CC[C@H](C(=O)O)CC1 [Tranexamic acid]	99.75 ± 0.64%	102.2 ± 0.73%
COc1ccc(OC)c(C(O)CNC(=O)CN)c1 (stereo not drawn) [Midodrine hydrochloride]	101.8 ± 0.16%	105 ± 0.73%
CC1(C)[C@@H](OC(=O)CCC(=O)O)CC[C@]2(C)[C@H]3C(=O)C=C4[C@@H]5C[C@@](C)(C(=O)O)CC[C@]5(C)CC[C@@]4(C)[C@]3(C)CC[C@@H]12 [Carbenoxolone disodium salt]	95 ± 4.1%	94.6 ± 2.1%
Clc1ccc(COC(Cn2ccnc2)c2ccc(Cl)cc2Cl)c(Cl)c1 (stereo not drawn) [Miconazole]	1.43 ± 1.1%	1.47 ± 0.63%
CCCCc1ncc(/C=C(\Cc2cccs2)C(=O)O)n1Cc1ccc(C(=O)O)cc1 [Eprosartan mesylate]	98.3 ± 5.6%	94.08 ± 0.94%
N#Cc1ccc(C(c2ccc(C#N)cc2)n2cncn2)cc1 [Letrozole]	103 ± 1.1%	101.5 ± 0.42%
CCCOc1ccc2[nH]c(NC(=O)OC)nc2c1 [Oxibendazol]	16.4 ± 3.6%	74.6 ± 3.5%
OCC(O)CN1CCN(c2ccccc2)CC1 (racemic) [Dropropizine (R,S)]	101 ± 1.6%	101.7 ± 0.63%
O=C(O)c1cn(-c2ccc(F)cc2)c2cc(N3CCNCC3)c(F)cc2c1=O [Sarafloxacin]	101 ± 4.1%	97 ± 2.4%
CCOC(=O)c1ccc(OC(=O)CCCCCNC(=N)N)cc1 [Gabexate mesilate]	76.6 ± 4.5%	76 ± 3.7%

SMILES	growth yield (40 h)	growth yield (72 h)
N=C(N)NCc1cccc(I)c1 [Iobenguane sulfate]	105 ± 1.9%	106 ± 1.1%
CC(C)NCC(O)c1ccc2ccccc2c1 (stereo not drawn) [Pronethalol hydrochloride]	98.6 ± 2.1%	99.3 ± 2%
Nc1nc2c(ncn2COCCO)c(=O)[nH]1 [Acyclovir]	103.7 ± 0.48%	101 ± 1.7%
OCCN1CCN(CCCN2c3ccccc3Sc3ccc(Cl)cc32)CC1 [Perphenazine]	59.1 ± 5.1%	113 ± 14%
CN(C)[C@@H]1C(O)=C(C(N)=O)C(=O)[C@@]2(O)C(O)=C3C(=O)c4c(O)ccc(Cl)c4[C@@H](O)[C@H]3C[C@@H]12 [Demeclocycline hydrochloride]	82.6 ± 3.2%	85.1 ± 5.6%
COc1cccc(N(C)C(=S)Oc2ccc3c(c2)CCCC3)n1 [Liranaftate]	0%	0%
CO/N=C(\C(=O)N[C@@H]1C(=O)N2C(C(=O)O)=C(COC(N)=O)CS[C@H]12)c1ccco1 [Cefuroxime sodium salt]	96.9 ± 2.9%	89.9 ± 1.1%
CC(=O)Oc1cc(C(F)(F)F)ccc1C(=O)O [Triflusal]	94.5 ± 2.4%	91.77 ± 0.32%
CCOC(=O)C1=C(C)NC(C)=C(C(=O)OC)C1c1cccc([N+](=O)[O-])c1 (stereo not drawn) [Nitrendipine]	85.6 ± 1.1%	89.9 ± 3.7%
COC(=O)C1=C(C)NC(C)=C(C(=O)OCCN(C)Cc2ccccc2)C1c1cccc([N+](=O)[O-])c1 (stereo not drawn) [Nicardipine hydrochloride]	89.4 ± 5.2%	114 ± 7.8%
CN(C)CCN(Cc1ccc(Cl)cc1)c1ccccn1 [Chloropyramine hydrochloride]	98.8 ± 1.9%	96.2 ± 2.6%
Nc1nc2c(ncn2COC(CO)CO)c(=O)[nH]1 [Ganciclovir]	106 ± 4.3%	103 ± 4%
CCCCN(CCCC)CCC(O)c1cc2c(Cl)cc(Cl)cc2c2cc(C(F)(F)F)ccc12 (stereo not drawn) [Halofantrine hydrochloride]	25.6 ± 6.2%	95.9%
N=C(N)N1CCc2ccccc2C1 [Debrisoquin sulfate]	97.5 ± 1.3%	101.8 ± 0.52%
CCOC(=O)/C=C(C)/C=C/C=C(C)/C=C/c1c(C)cc(OC)c(C)c1C [Etretinate]	110 ± 6.3%	107 ± 5.5%
O=C(Nc1ccc([N+](=O)[O-])cc1Cl)c1cc(Cl)ccc1O [Niclosamide]	96.1 ± 0.16%	96.59 ± 0.1%
Cc1cc(C2CCCCC2)n(O)c(=O)c1 [Ciclopirox ethanolamine]	1.27 ± 1.3%	1.15 ± 1.1%
O=C(O)Cc1sc(-c2ccccc2)nc1-c1ccc(Cl)cc1 [Fentiazac]	63.1 ± 4.3%	88.8 ± 4.9%
c1ccc(-c2ccc(C(c3ccccc3)n3ccnc3)cc2)cc1 (stereo not drawn) [Bifonazole]	2.86 ± 1.9%	1.99 ± 0.94%
C/C(=C(\CCOP(=O)(O)O)SC(=O)c1ccccc1)N(C=O)Cc1cnc(C)nc1N [Benfotiamine]	99.75 ± 0.64%	96.38 ± 0.1%
CN(C)CCOc1ccc(/C(=C(/CCCl)c2ccccc2)c2ccccc2)cc1 [Toremifene]	3.81 ± 0.32%	2.73 ± 0.21%
CO/N=C(\C(=O)N[C@@H]1C(=O)N2C(C(=O)OC(C)OC(C)=O)=C(COC(N)=O)CS[C@H]12)c1ccco1 (stereo partly drawn) [Cefuroxime axetil]	97.05 ± 0.16%	96.5 ± 1.7%
CN(C)CCOC(c1ccccc1)c1ccccc1 [Diphenhydramine hydrochloride]	99.9 ± 5.2%	99.4 ± 3.1%

From the supplement of paper PMC8007513
